About 83,000 compounds went through this panel and 20% of them were active in at least one assay; those are over-represented in the sample as a whole.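 Compound tested at a single concentration for 48 hours in 96-well plates; a percent growth value below 10 was scored as active.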 Activity calls are given as the source filed them.
Each compound was assayed on MALME-3M melanoma (assay: NCI-60 one-dose screen, 48 h (100 = growth as untreated, 0 = no growth, -100 = all killed)). Conditions: 10 µM.
`COc1cc2cc(C(=O)N3C[C@@H](CCl)c4c3cc(OC(=O)N3CCN(C)[C@@H]5CSSC[C@H]53)c3ccccc43)[nH]c2c(OC)c1OC` was tested, and the growth was -92% (active).
For `CC1=C(CCC=O)C2=C(C)C3(CC3)[C@@](C)(O)C(=O)C2=C1`, the growth was -96% (active).
For `COC(=O)C[C@](O)(CCC(C)C)C(=O)O[C@@H]1C(OC)=C[C@]23CCCN2CCc2cc4c(cc2[C@H]13)OCO4`, the growth was -90.9% (active).
For `O=C(/C=C/c1ccc(Cl)cc1)c1nc2ccccc2n1Cc1ccc(F)cc1`, the growth was 49.9% (inactive).
For `CC[C@]12C=CCN3CC[C@@]4(c5ccc(OC)cc5N(C)[C@H]4[C@@](O)(C(=O)OC)[C@@H]1OC(=O)CCC[P+](C1CCCCC1)(C1CCCCC1)C1CCCCC1)[C@@H]32`, the growth was -96.1% (active).
In the case of `CC1=C2C(=C[C@@](C)(COP(=O)(Oc3ccccc3)Oc3ccccc3)[C@@H]2O)C(=O)[C@@](C)(O)C12CC2`, the growth is reported as -96.7% (active).
In the case of `CC(=O)Oc1ccccc1C(=O)NC([Se])=NC1CCCCC1`, the growth is reported as -6.63% (active).
In the case of `CCOP(=O)(CC(F)(F)C(F)(F)F)OCC`, the growth is reported as -70.4% (active).
For `CC(C)C[C@H](NC(=O)CNC(=O)C[C@H]1O[C@@H]2OC3(C)CC[C@H]4[C@H](C)CC[C@@H]([C@H]1C)[C@@]24OO3)B(O)O`, the growth was -56.5% (active).
In the case of `C[C@H]1[C@@H](Oc2ccc(-c3cn(-c4ccnc5cc(Cl)ccc45)nn3)cc2)O[C@@H]2OC3(C)CC[C@H]4[C@H](C)CC[C@@H]1[C@@]24OO3`, the growth is reported as 13.7% (inactive).
With `C[C@H]1[C@H](OC(=O)CCC(=O)N(CCCc2cn(-c3ccc([N+](=O)[O-])cc3)nn2)CCNc2ccnc3cc(Cl)ccc23)O[C@@H]2OC3(C)CC[C@H]4[C@H](C)CC[C@@H]1[C@@]24OO3` the growth was 47.5% (inactive).
With `COc1cc2cc(C(=O)N3C[C@@H](CCl)c4c3cc(OC(=O)N3CCN(C)[C@@H]5CSSC[C@@H]53)c3ccccc43)[nH]c2c(OC)c1OC` the growth was -70.3% (active).
In the case of `COc1cc2cc(C(=O)N3C[C@@H](CCl)c4c3cc(OC(=O)N3CCN(C(=O)CCC(=O)N5CCN(C)CC5)[C@@H]5CSSC[C@@H]53)c3ccccc43)[nH]c2c(OC)c1OC`, the growth is reported as -99.3% (active).
In the case of `COC(=O)c1ccc(-n2cc(CCCN(CCNc3ccnc4cc(Cl)ccc34)C(=O)CCC(=O)O[C@@H]3O[C@@H]4OC5(C)CC[C@H]6[C@H](C)CC[C@@H]([C@H]3C)[C@@]46OO5)nn2)cc1`, the growth is reported as -61.5% (active).
`O=C([Se]C1C=CCCC1)c1ccc(C(=O)[Se]C2C=CCCC2)s1` (stereo not given) was tested, and the growth was -85.7% (active).
`O=C(/C=C/c1cccc(Br)c1)c1nc2ccccc2n1Cc1ccc(F)cc1` was tested, and the growth was 50.5% (inactive).
With `CC[C@]12C=CCN3CC[C@@]4(c5ccc(OC)cc5N(C)[C@H]4[C@@](O)(C(=O)OC)[C@@H]1OC(=O)CCC[P+](c1ccc(C)cc1)(c1ccc(C)cc1)c1ccc(C)cc1)[C@@H]32` the growth was -94.4% (active).
In the case of `O=C(NC([Se])=NC1CCCCC1)c1ccccc1`, the growth is reported as 94.4% (inactive).
For `O=C(/C=C/c1ccc(F)cc1)c1nc2ccccc2n1Cc1ccc(F)cc1`, the growth was -23.8% (active).
With `O=C(/C=C/c1ccccc1)c1nc2ccccc2n1Cc1ccc(Br)cc1` the growth was -64.7% (active).
In the case of `C=CC[Se]C(=O)c1cncc(C(=O)[Se]CC=C)c1`, the growth is reported as -67% (active).
With `COc1ccc(OC)c(/C=C/C(=O)c2nc3ccccc3n2Cc2ccc(F)cc2)c1` the growth was -36.9% (active).
With `O=C(/C=C/c1ccc(F)cc1)c1nc2ccccc2n1Cc1ccc(Br)cc1` the growth was -77.9% (active).
`CC[C@]12C=CCN3CC[C@@]4(c5ccc(OC)cc5N(C)[C@H]4[C@@](O)(C(=O)OC)[C@@H]1OC(=O)CCCC[P+](c1ccc(C)cc1)(c1ccc(C)cc1)c1ccc(C)cc1)[C@@H]32` was tested, and the growth was -96% (active).
For `CC(C)N=C([Se])NC(=O)c1cccs1`, the growth was 102% (inactive).
In the case of `CC1=C(CCC=NNC(N)=O)C2=C(C)C3(CC3)[C@@](C)(O)C(=O)C2=C1`, the growth is reported as -93.4% (active).
In the case of `Cc1ccc2[nH]c(=S)n(-c3ccc(F)cc3)c(=O)c2c1`, the growth is reported as 96.4% (inactive).
For `C#CC[Se]C(=O)c1ccc2n[se]nc2c1`, the growth was 41.5% (inactive).
In the case of `CC1=C(COCCOC(=O)c2ccc(S(=O)(=O)F)cc2)C2=C(C)C3(CC3)[C@@](C)(O)C(=O)C2=C1`, the growth is reported as -78.2% (active).
With `CC12CCC3(CCC(=O)NCCCNc4ccnc5cc(Cl)ccc45)[C@@](C)(OO[C@]3(C)O1)O2` the growth was 17.5% (inactive).

Reference: PubChem BioAssay (NCI)
